These results are taken from PubChem BioAssay (EPA / NIEHS).

Some compounds were tested as several samples or in several runs, with calls that do not always agree. The source made the active and inactive calls. Rule for the calls: active = hit-call score of the fitted dose curve at least 0.9, where 1 is the maximum; inactive = score below 0.9.

The assay is described as follows: CCTE_Shafer_MEA_dev_burst_rate: CCTE's Neural Network Formation Assay for Burst Rate, Shafer Lab (AID 2284042). The method, then: CCTE_Shafer_MEA_dev assay is conducted using Axion Biosystems 48 well microelectrode array (MEA) plates and Maestro recording system. Each well of the MEA plate contains a grid of 16 microelectrodes embedded in the culture surface. Electrically active cells, such as neurons, can be cultured over the electrodes, and electrical activity in these cells can be recorded extracellularly. The spontaneous firing of neurons is captured from each electrode on a microsecond timescale providing both temporally and spatially precise data. […] The CCTE_Shafer_MEA_dev assay uses primary cultures of rat cortical neurons. Recordings are made on days post-plating 5, 7, 9 and 12. As these cultures mature over time, neural networks develop functional activity and form cohesive networks in which electrical activity can be highly coordinated. CCTE_Shafer_MEA_dev_burst_rate is 1 of 19 assay components of the CCTE_Shafer_MEA_dev assay. It measures the frequency of single-electrode bursts (temporally-clustered groups of action potential firing) as the total number of bursts divided by the length of the recording in a microelectrode array (MEA) using Axion Biosystems Maestro 768 channel amplifier with the AxIS adaptive spike detector. The mean bursting rate is averaged across the active electrodes to report a well-mean value. To collapse across multiple recordings made on days post-plating 5, 7, 9 and 12, the trapezoidal area-under-the-curve of the component is calculated.Data from the assay component CCTE_Shafer_MEA_dev_burst_rate was analyzed into 1 assay endpoint. This assay endpoint, CCTE_Shafer_MEA_dev_burst_rate, was analyzed in the negative analysis fitting direction relative to DMSO as the negative control and baseline of activity. Using a type of functional reporter, gain or loss-of-signal activity can be used to understand electrical activity.
On the day prior to culture, each well was coated thoroughly with 150 uL of 0.05% polyethyleneimine (PEI, Sigma Cat P3143) in 50 mM HEPES (Sigma Cat H7523) at a pH of 8. The plate was incubated at 37C for one hour. PEI was rinsed out with 500 uL of sterile water three times. Plates were stored at 4C until the day of culture. This culture was plated at a seeding density of 1.5 x 10^5 cells/well on a 48-well MEA plate, prepared as described above. Cells were administered via a 25 uL media/laminin ([…]; Sigma Cat L2020-1MG) drop directly onto the microelectrode array, as adding the cells with the laminin results in better attachment than pre-coating with laminin. After 2 hours, an additional 475 uL of cortical media was added and the cells returned to the incubator. Exposure starts at day 0 of plating and is continued over twelve days of network development until the experiment is terminated. Cells are fed with fresh medium on DIV 5 and 9, following the recordings on those days. The entire volume of media in the well is exchanged and any vehicle or compound treatment is renewed. Complete details are found in OP-NHEERL/ISTD/SBB/TJS/2015-03-r0 (available on request, email shafer.tim@epa.gov). Measurement of the electrical activity is non-invasive, and recordings can be made from the same plate over multiple different days of the culture. In cortical neurons, this allows for the measurement of extracellular action potentials over the period during which networks form in the MEA plate.
As for `CCOP(=S)(OCC)SCSCC`, the outcome was inactive. Consider `CCOc1ccc(C(C)(C)COCc2cccc(Oc3ccccc3)c2)cc1`, for which the outcome was inactive. Still for that read-out and setting: with `OCC(F)(F)OC(F)(F)C(F)(F)OC(F)(F)CO` the entry was “inactive”; with `CCCCC(CC)COC(=O)c1c(Br)c(Br)c(Br)c(Br)c1C(=O)OCC(CC)CCCC` (stereo not given), “inactive”; with `O=P1(N(CCCl)CCCl)NCCCO1` (stereo not given), “inactive”.

Take `CCCCC(CC)COP(=O)(Oc1ccccc1)Oc1ccccc1` (stereo not given): the call was inactive. In the case of `O=P(Oc1ccccc1)(Oc1ccccc1)Oc1ccccc1`, the compound was classed as inactive.

Consider `ClC1=C(Cl)C2(Cl)C3C(Cl)C(Cl)CC3C1(Cl)C2(Cl)Cl` (stereo not given), for which the AC50 (commonly the concentration at which the activity in the assay is half-maximal) was 7.48 µM (active). In the case of `OCC(F)(F)OC(F)(F)C(F)(F)OC(F)(F)C(F)(F)OC(F)(F)F`, the compound was classed as inactive. With `O=C(O)C(F)(OC(F)(F)C(F)(F)C(F)(F)F)C(F)(F)F` (stereo not given), the result was inactive and the concentration at half-maximal activity (AC50) was 11.7 µM (active). As for `O=C(O)C(F)(F)OC(F)(F)C(F)(F)OC(F)(F)F`, the outcome was inactive.

As for `O=C(O)C1C(C(=O)O)C2(Cl)C(Cl)=C(Cl)C1(Cl)C2(Cl)Cl` (stereo not given), the compound was called inactive. On to `O=C(O)C(F)(F)C(F)(F)C(=O)O`, for which the compound was called inactive. In the case of `CC(C)(C)c1ccccc1OP(=O)(Oc1ccccc1)Oc1ccccc1`, the outcome was inactive. Still for that read-out and setting: as for `c1ccc(OP(Oc2ccccc2)Oc2ccccc2)cc1`, the entry is “inactive”; as for `C=CC(=O)OCC(F)(F)C(F)F`, “inactive”; as for `CC(O)C(F)(F)C(F)(F)F` (stereo not given), “inactive”. As to `OCC(F)(F)OC(F)(F)C(F)(F)OC(F)(F)C(F)(F)OC(F)(F)CO`, the result was inactive. Consider `CO/N=C(/C(=O)OC)c1ccccc1COc1ccccc1C`, for which the AC50 is 0.403 µM (active). `CCC1(c2ccccc2)C(=O)N=C(O)NC1=O` (stereo not given): the outcome was inactive. Regarding `O=C(O)C(F)(F)OC(F)(F)C(F)(F)OC(F)(F)C(=O)O`, the outcome was inactive.

As for `c1cc2c3c(cccc3c1)CC2`, the outcome was inactive.

With `O=C(O)C=CC(F)(C(F)(F)F)C(F)(F)F`, the compound was called inactive. The same measure, in the same setting: with `O=S(=O)(c1ccc(O)cc1)c1ccc(O)cc1` the entry was “inactive”.
